The full ranking holds about 33,000 sequences; the median of “E-score (-0.5 to 0.5)” is about -0.054, and the highest 2% start at about 0.39. Shown is part of a subset that was picked to be rich in the highest values.
target: Ylr278c (UniProt Q05854); test: PBM E-score (8-mer binding enrichment) (E-score (-0.5 to 0.5)); higher = stronger / more preferred TF binding; details: protein concentration: 200 nM; construct: GST-DNA-binding domain
Experimental: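 Universal 'all 10-mer' protein binding microarrays (Agilent AMADID 015681) probed with GST-tagged S. cerevisiae TFs (full-length or DBD) made by in vitro transcription/translation (PURExpress), about 100-200 nM. Bound TF was detected with fluorescent anti-GST. Each ungapped 8-mer (which stands for itself and its reverse complement) is scored by the PBM enrichment score (E-score), a modified Wilcoxon-Mann-Whitney statistic from -0.5 to +0.5, computed with the Universal PBM Analysis Suite. Scale: above 0.35 generally sequence-specific binding.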

Sequence of UniProt Q05854 (Q05854 whole entry, the tested form may be a part): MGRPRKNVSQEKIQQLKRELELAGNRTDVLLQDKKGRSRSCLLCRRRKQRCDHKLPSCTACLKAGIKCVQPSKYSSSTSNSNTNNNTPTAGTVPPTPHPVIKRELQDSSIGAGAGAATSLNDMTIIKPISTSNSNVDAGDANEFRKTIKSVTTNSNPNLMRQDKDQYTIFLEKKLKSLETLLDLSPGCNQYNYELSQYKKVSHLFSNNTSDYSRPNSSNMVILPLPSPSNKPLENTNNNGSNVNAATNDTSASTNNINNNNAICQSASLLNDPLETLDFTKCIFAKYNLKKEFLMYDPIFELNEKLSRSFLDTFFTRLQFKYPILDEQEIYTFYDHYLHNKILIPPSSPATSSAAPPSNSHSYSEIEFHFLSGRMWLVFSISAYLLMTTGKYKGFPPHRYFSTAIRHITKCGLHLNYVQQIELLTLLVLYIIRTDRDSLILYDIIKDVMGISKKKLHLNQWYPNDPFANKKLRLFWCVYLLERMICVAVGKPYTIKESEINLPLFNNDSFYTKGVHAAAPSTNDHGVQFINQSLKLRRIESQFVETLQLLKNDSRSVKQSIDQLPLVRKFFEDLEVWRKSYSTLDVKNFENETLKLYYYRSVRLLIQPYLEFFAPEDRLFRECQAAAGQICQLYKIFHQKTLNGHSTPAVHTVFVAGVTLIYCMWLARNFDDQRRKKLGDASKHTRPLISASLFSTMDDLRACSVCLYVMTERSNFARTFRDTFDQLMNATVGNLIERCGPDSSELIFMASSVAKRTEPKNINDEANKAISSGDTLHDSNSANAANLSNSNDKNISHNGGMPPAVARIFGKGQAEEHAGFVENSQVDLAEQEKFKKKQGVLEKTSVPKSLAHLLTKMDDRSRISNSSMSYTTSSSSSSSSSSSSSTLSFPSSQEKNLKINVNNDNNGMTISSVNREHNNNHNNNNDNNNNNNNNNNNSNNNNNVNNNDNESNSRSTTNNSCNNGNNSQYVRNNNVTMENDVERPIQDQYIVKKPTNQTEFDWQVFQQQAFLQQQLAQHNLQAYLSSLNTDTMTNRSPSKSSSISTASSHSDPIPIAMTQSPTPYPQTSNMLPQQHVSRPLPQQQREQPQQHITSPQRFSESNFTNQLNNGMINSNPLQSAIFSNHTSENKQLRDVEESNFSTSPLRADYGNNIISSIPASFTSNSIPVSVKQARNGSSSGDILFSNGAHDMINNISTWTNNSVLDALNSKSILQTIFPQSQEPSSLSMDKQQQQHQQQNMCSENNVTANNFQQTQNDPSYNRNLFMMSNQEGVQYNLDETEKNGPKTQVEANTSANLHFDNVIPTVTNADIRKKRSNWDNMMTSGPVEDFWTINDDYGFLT

Sequence | PBM E-score
ACGGAGTG | 0.401
GTATGCGA | -0.0635
CCCGCGGC | 0.336
GTGCCGTA | 0.0749
AGTCCCGG | 0.362
AGGGTGCC | -0.211
ACCCTAAG | -0.173
CCCCCGAA | 0.184
ACACTCCG | 0.398
GAATGCGC | 0.182
TAGGGACA | -0.0143
CCGGAGAG | 0.456
CATTGGGA | -0.198
CAGATCTA | -0.168
CACTCCGA | 0.454
CATTCCGC | 0.32
GCAGGAGC | -0.194
AATCCACG | 0.0023
CCCTGTCA | -0.228
TATCCTCA | -0.0486
CCGGAGAA | 0.489
GACTCGGA | 0.4
ATCTCCGA | 0.478
ATGTTCCC | -0.0151
CCTTAGAG | -0.172

Sequence | PBM E-score
AATGCGAG | 0.00781
CATCCCGG | 0.342
AGCTCCAA | -0.207
CGCCAGAC | -0.153
CCTCCGTA | 0.37
GGGAGCAC | 0.0245
GGCCCGTA | 0.173
AAGTCCAT | -0.0494
AAGCATAT | -0.014
AATTCGGG | 0.215
CTGGAGTA | -0.0695
ACCGGGAA | 0.352
ACTCCGTA | 0.443
GGGAGTGA | 0.0441
ACCGCTAG | -0.19
CAGTGATC | -0.0716
GCCGGGCA | 0.304
AAACCCGC | 0.287
CCTCCAAC | -0.212
AATCGGAC | 0.397
CATTTCCG | 0.406
CGACACTA | 0.102
AAGCAAAT | -0.19
AAATAGCC | -0.00231
AGGCTCCA | -0.133

Sequence | PBM E-score
ATCGGCGG | 0.42
GTTCAGGA | -0.0137
ATCTCCGC | 0.47
ATATTCCG | 0.43
CTCCGACC | 0.458
CCGGTATC | 0.32
CCGGTCCC | 0.355
TAGTCCCA | -0.284
CCGGGGTA | 0.408
GATTCTAC | 0.107
GACTATGA | -0.11
AGGCGGGG | 0.221
AATTCTGT | -0.0602
CGCGACAA | 0.106
AGCATAGG | -0.11
TACCCGTA | -0.0475
AACCGGTC | 0.198
TAAGAAAA | -0.0396
TGTGTCAA | -0.227
CGTCGGAG | 0.441
CAGATTAC | -0.0164
CCCGAGAA | 0.293
CTGAGAAG | -0.149
TACCCGAA | 0.0727
CCCACCGA | 0.00192

Sequence | PBM E-score
ATGGAGTC | 0.0654
CCTTGAAC | -0.189
GAACCGTA | -0.0428
ACTCCCAA | 0.0108
GGTCTCTA | -0.21
ATACGGAC | 0.242
GTCTGCGA | -0.207
CCAGCTAG | -0.391
GGGCCGAA | 0.198
ACTCTGTA | -0.175
ACTTGACG | -0.135
AAATCCCA | -0.101
CCCTCCGA | 0.405
ATGGATCG | 0.166
CCCGCCGG | 0.384
ATAGTCAG | -0.158
AAAAAGAG | -0.21
GAGGTGAA | -0.0886
CACCGGGC | 0.304
AGGAATTA | 0.0107
GGTCCAAA | 0.0394
AGACGGAA | 0.238
CGGAGCTA | 0.42
AATCCGGG | 0.417
AGAGATAG | -0.0754

Sequence | PBM E-score
CGAATGGA | -0.121
ACCCGGGG | 0.246
GTTCCGAA | 0.373
CATGGCAC | 0.133
CAACACCG | 0.212
AGCCGCCG | 0.313
AAGTTCAT | 0.154
CCCAGTCA | -0.242
CCACCGGG | 0.329
ATTCCCCC | 0.162
GGGCGGAC | 0.399
CAATGGTG | -0.248
CCGGACTC | 0.43
TCCCCCGA | 0.263
ACATCCGA | 0.356
ACGCCGCC | 0.279
CAACTCCG | 0.486
AGGGCGGA | 0.385
CGACTCAA | 0.0186
AGAGGCTA | -0.164
CGACTCCC | 0.0244
AGCGCCAT | -0.199
AGTGAGCC | -0.162
CGCCCGGA | 0.435
ATCTCGGG | 0.278

Sequence | PBM E-score
CGGCCACG | -0.0321
AGCCGGTA | 0.352
GTCCGAGA | 0.416
CCTCCGTC | 0.351
CAGGTCAG | -0.0413
TCCTCCGA | 0.43
ATCCATTC | -0.0913
ACCGGCGG | 0.402
CAGGGCCG | 0.181
ACTCGGAA | 0.398
ACTCCACG | 0.0682
ATACTTGA | -0.345
CCGGGTTC | 0.337
CATCTCCG | 0.463
GAGTCCGC | 0.363
ATCCGACG | 0.367
AATCGAGA | -0.115
GGCCCGGA | 0.395
CTCCGGAA | 0.479
AGATCGGG | 0.222
TCCTCAGA | 0.0167
ATTGTAGG | -0.0526
CCGCCCCC | 0.168
TAATCGAA | -0.0147
GGGAGCTA | -0.0279

Sequence | PBM E-score
AGTCGGGA | 0.142
ACGCGGAC | 0.342
TACTCCTA | -0.187
CCGCCGGC | 0.41
GTCTACTA | -0.0894
GCTATAGA | -0.234
CACGGAAC | 0.276
AACCTTCA | -0.245
CTACGGAC | 0.261
CGGGCCCG | 0.398
CAGTCCAA | -0.218
CAGTCCGG | 0.367
CACGCCGA | 0.211
AGCCGCAC | -0.0107
ATAAGACC | 0.0726
CCGGCGGA | 0.456
GATTTCTA | 0.238
CGAAGGCA | -0.0856
AGTTGCGC | 0.233
AGGAGCTA | -0.144
CGCATAAC | -0.0515
AATCGGCA | 0.304
CTCTGTTC | -0.0823
ATGTGGGA | -0.101
AGAGCTAA | -0.171

Sequence | PBM E-score
TCAGCACA | -0.175
ACACGGAA | 0.288
AGGACGTC | 0.0253
CTCCGGAG | 0.481
AGCTCCGC | 0.436
CACCGGCA | 0.328
ATACCTTG | -0.236
CATGTTGA | -0.0612
ATCCGCAT | 0.263
GCTCGGGA | 0.174
CTGTCGGC | 0.35
CGCCGCCG | 0.362
ATCCCCGG | 0.425
CAACTCGG | 0.139
ATCGGACG | 0.357
AATATCGC | 0.125
CGGAACAG | 0.388
GAGGATAC | -0.125
AATTTTCC | 0.358
CGAACTCC | 0.39
CTTCCGAA | 0.371
ACGAAAGA | -0.0168
GCCCCGGC | 0.259
CGTCCATC | 0.145
AAGGAGAC | -0.214

Sequence | PBM E-score
ATGCCGGG | 0.336
GGGACGGA | 0.369
GCGGAGAC | 0.4
GAGGGGTA | -2e-05
TACCCCGA | 0.411
GTTTCGCA | -0.0936
CGGAGTTA | 0.493
CCTGTCCC | -0.128
AGGCTCCG | 0.39
AATATCCC | 0.211
CACCGAAC | 0.102
CCGAGACG | 0.134
AAATACGG | 0.14
CCCGGAAG | 0.39
GTTCCGGA | 0.45
GCCGGACA | 0.447
AATCCTAT | 0.181
CTGAGATC | -0.196
GGAGAAAC | 0.309
